Measured values: PubChem BioAssay (NCI)
This is part of a sample that, as a whole, favours compounds with a hit. Of some 79,000 tested, about 15% had one in any assay. Calls of active or inactive are those of the source. No stated cut-off is given here; in the data, active means growth inhibition above about 70%; inactive means the rest.

How the values were obtained:
[1] = NCI Yeast Anticancer Drug Screen. Data for the rad52 strain (AID 147);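 further: 0% = growth of vehicle-treated control cultures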; settings: S. cerevisiae rad52 mutant growth inhibition, active compounds read high
In short: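 Screen used a yeast mutant impaired in DNA repair. After compound exposure, growth was measured. Values reflect inhibition compared with vehicle-treated cells.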

[2] = NCI Yeast Anticancer Drug Screen. Data for the wt1 strain (AID 149);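 further: 0% = growth of vehicle-treated wt1 cultures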; settings: S. cerevisiae wt1 strain (SPY 50644) growth inhibition, active compounds read high
In short: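 Using yeast strain wt1, compound-induced growth inhibition was determined against vehicle-treated cultures.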

[3] = NCI Yeast Anticancer Drug Screen. Data for the rad50 strain (AID 155);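 further: 0% = growth of vehicle-only cultures of the same strain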; settings: S. cerevisiae rad50 strain growth inhibition, active compounds read high
In short: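 Relative growth inhibition (compound vs vehicle) was measured in yeast with a defined repair-gene alteration.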

[4] = NCI Yeast Anticancer Drug Screen. Data for the mec2-1 strain (AID 157); settings: S. cerevisiae mec2-1 strain, active compounds read high
In short: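 Readout is yeast growth inhibition, normalised to vehicle-treated controls, in the mec2-1 strain exposed to compound.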

[5] = NCI Yeast Anticancer Drug Screen. Data for the rad14 strain (AID 159);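 further: 0% = growth of vehicle-treated control cultures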; settings: S. cerevisiae rad14 strain growth inhibition, active compounds read high
In short: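 Screen for anticancer potential: a yeast strain altered in DNA damage repair is grown with compound, and reduced growth is quantified against vehicle controls.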

[6] = NCI Yeast Anticancer Drug Screen. Data for the sgs1 mgt1 strain (AID 161);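 further: 0% = growth of cultures given vehicle only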; settings: S. cerevisiae sgs1 mgt1 strain, active compounds read high
In short: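 This yeast growth screen uses a strain with defined DNA-repair lesions; compound-treated growth is compared with vehicle-treated growth.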

[7] = NCI Yeast Anticancer Drug Screen. Data for the CLN2oe strain (AID 163);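 further: 0% = growth of vehicle-only control cultures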; settings: S. cerevisiae CLN2oe strain, active compounds read high
In short: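 Values reflect how much compound exposure reduced yeast growth, referenced to vehicle-exposed cells. Assay organism is a strain with a defined genetic change affecting cell-cycle control.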

[8] = NCI Yeast Anticancer Drug Screen. Data for the cln2 rad14 strain (AID 165);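 further: 0% = growth equal to vehicle treated cultures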; settings: S. cerevisiae cln2 rad14 strain, active compounds read high
In short: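 Relative to vehicle controls, growth inhibition of compound-treated cln2 rad14 yeast was recorded.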

[9] = NCI Yeast Anticancer Drug Screen. Data for the bub3 strain (AID 167); settings: S. cerevisiae bub3 mutant strain, active compounds read high
In short: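 Screening used yeast with an engineered genetic alteration affecting cell cycle control. Compound-exposed cultures were compared with vehicle cultures, and reduced growth was taken as inhibition.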

[10] = NCI Yeast Anticancer Drug Screen. Data for the wt2 strain (AID 169);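 further: 0% = growth of vehicle-treated yeast cultures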; settings: S. cerevisiae wt2 strain growth inhibition, active compounds read high
In short: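 Values express reduction in yeast growth under compound treatment, referenced to vehicle-treated cells.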

[11] = NCI Yeast Anticancer Drug Screen. Data for the mlh1 strain (AID 171);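 further: 0% = growth of vehicle-treated control cultures of the same strain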; settings: S. cerevisiae mlh1 strain growth inhibition, active compounds read high
In short: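 Steps: expose the defined-mutant yeast strain to compound; expose a parallel culture to vehicle; measure growth; express compound effect as inhibition relative to the vehicle culture.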

[12] = NCI Yeast Anticancer Drug Screen. Data for the sgs1 strain (AID 173);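 further: 0% = growth of vehicle-only control cultures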; settings: S. cerevisiae sgs1 mutant, active compounds read high
In short: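 Treat defined-mutant yeast with compound; measure growth; calculate inhibition relative to vehicle-treated cells.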

[13] = NCI Yeast Anticancer Drug Screen. Data for the mlh1 rad18 strain (AID 175); settings: S. cerevisiae mlh1 rad18 strain growth inhibition, active compounds read high
In short: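 Test agents were incubated with a yeast strain of defined genotype (DNA damage repair defect). Inhibition of growth was derived by comparison with vehicle-exposed cultures.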

[14] = NCI Yeast Anticancer Drug Screen. Data for the rad18 strain (AID 177); settings: S. cerevisiae rad18 mutant growth inhibition, active compounds read high
In short: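 A genetically defined yeast mutant impaired in DNA damage repair was treated with test compounds, then its growth was measured against cultures receiving vehicle alone.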

[15] = NCI Yeast Anticancer Drug Screen. Data for the rad50EPP+ strain (AID 151);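 further: 0% = growth of vehicle-treated control cultures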; settings: S. cerevisiae rad50 mutant strain, active compounds read high
In short: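 Exposing the rad50EPP+ strain to each compound, growth was compared with vehicle-only cultures to give inhibition.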

[16] = NCI Yeast Anticancer Drug Screen. Data for the mgt1 strain (AID 153); settings: S. cerevisiae mgt1 mutant growth inhibition, active compounds read high
In short: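 Genetically defined yeast (mgt1) treated with compound; inhibition of growth expressed against vehicle-treated controls.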

[17] = at 5.0 µM (retest, dose inferred, filed as 0.5)
[18] = at 50.0 µM (retest, dose inferred, filed as 5.0)

Measured: growth inhibition

Cc1nn(-c2cc(Cl)ccc2[N+](=O)[O-])c(C)c1Cl
inactive: [1]; at 1.2 µM 1% | [1]; at 3.7 µM 3% | [1]; at 11.0 µM 2% | [1]; at 33.0 µM 3% | [1]; at 100.0 µM 2% | [2]; at 1.2 µM -1% | [2]; at 3.7 µM -1% | [2]; at 11.0 µM 1% | [2]; at 33.0 µM -1% | [2]; at 100.0 µM 2% | [3]; at 1.2 µM 0% | [3]; at 3.7 µM 1% | [3]; [17] -20% | [3]; at 11.0 µM -16% | [3]; at 33.0 µM 2% | [3]; [18] -9% | [3]; at 50.0 µM 50% | [3]; at 100.0 µM 2% | [4]; at 1.2 µM 7% | [4]; at 3.7 µM 0% | [4]; [17] -7% | [4]; at 11.0 µM 3% | [4]; at 33.0 µM 2% | [4]; [18] -18% | [4]; at 50.0 µM 54.1% | [4]; at 100.0 µM 4% | [5]; at 1.2 µM -1% | [5]; at 3.7 µM 0% | [5]; at 11.0 µM 4% | [5]; at 33.0 µM 2% | [5]; at 100.0 µM 3% | [6]; [17] -15% | [6]; [18] -10% | [6]; at 50.0 µM 43.6% | [7]; at 1.2 µM 1% | [7]; at 3.7 µM 2% | [7]; at 11.0 µM -2% | [7]; at 33.0 µM 4% | [7]; at 100.0 µM 5% | [8]; [17] 39% | [8]; [18] 4% | [8]; at 50.0 µM 26.1% | [9]; at 1.2 µM 1% | [9]; at 3.7 µM 7% | [9]; [17] -6% | [9]; at 11.0 µM 20% | [9]; at 33.0 µM 24% | [9]; [18] -6% | [9]; at 50.0 µM 64.2% | [9]; at 100.0 µM 16% | [10]; at 1.2 µM 0% | [10]; at 3.7 µM -1% | [10]; at 11.0 µM -1% | [10]; at 33.0 µM -1% | [10]; at 100.0 µM 0% | [11]; at 1.2 µM 0% | [11]; at 3.7 µM 2% | [11]; at 11.0 µM 3% | [11]; at 33.0 µM 1% | [11]; at 100.0 µM 3% | [12]; at 1.2 µM -1% | [12]; at 3.7 µM -2% | [12]; at 11.0 µM -1% | [12]; at 33.0 µM -1% | [12]; at 100.0 µM 2% | [13]; [17] -3% | [13]; [18] -9% | [13]; at 50.0 µM 15.2% | [14]; at 1.2 µM 2% | [14]; at 3.7 µM 2% | [14]; at 11.0 µM 2% | [14]; at 33.0 µM -14% | [14]; at 100.0 µM 1%

OC(COc1cccc2ccccc12)CN1CCOCC1 (stereo unspecified)
inactive: [1]; at 1.2 µM 15% | [1]; at 3.7 µM 32% | [1]; at 11.0 µM 44% | [1]; at 33.0 µM 51% | [1]; at 100.0 µM 50% | [15]; at 1.2 µM -5% | [15]; at 3.7 µM -6% | [15]; at 11.0 µM -9% | [15]; at 33.0 µM -9% | [15]; at 100.0 µM -3% | [16]; at 1.2 µM 8% | [16]; at 3.7 µM 26% | [16]; at 11.0 µM 42% | [16]; at 33.0 µM 52% | [16]; at 100.0 µM 55% | [3]; at 1.2 µM 11% | [3]; at 3.7 µM 19% | [3]; [17] 54% | [3]; at 11.0 µM 42% | [3]; at 33.0 µM 37% | [3]; at 100.0 µM 36% | [4]; at 1.2 µM 9% | [4]; at 3.7 µM 17% | [4]; [17] 24% | [4]; at 11.0 µM 23% | [4]; at 33.0 µM 27% | [4]; [18] 46% | [4]; at 50.0 µM 37% | [4]; at 100.0 µM 39% | [5]; at 1.2 µM 41% | [5]; at 3.7 µM 39% | [5]; at 11.0 µM 45% | [5]; at 33.0 µM 49% | [5]; at 100.0 µM 52% | [6]; [17] 43% | [6]; at 50.0 µM 46.5% | [7]; at 1.2 µM 21% | [7]; at 3.7 µM 48% | [7]; at 11.0 µM 61% | [7]; at 33.0 µM 69% | [8]; [17] 14% | [8]; [18] 59% | [9]; at 1.2 µM 8% | [9]; at 3.7 µM 25% | [9]; [17] 35% | [9]; at 11.0 µM 29% | [9]; at 33.0 µM 57% | [9]; [18] 60% | [9]; at 50.0 µM 49.1% | [9]; at 100.0 µM 47% | [10]; at 1.2 µM 17% | [10]; at 3.7 µM 27% | [10]; at 11.0 µM 32% | [10]; at 33.0 µM 39% | [10]; at 100.0 µM 35% | [11]; at 1.2 µM 11% | [11]; at 3.7 µM 21% | [11]; at 11.0 µM 33% | [11]; at 33.0 µM 18% | [11]; at 100.0 µM 37% | [12]; at 1.2 µM 29% | [12]; at 3.7 µM 49% | [12]; at 11.0 µM 61% | [12]; at 33.0 µM 59% | [12]; at 100.0 µM 56% | [13]; [17] 37% | [13]; [18] 49% | [13]; at 50.0 µM 37.3% | [14]; at 1.2 µM 32% | [14]; at 3.7 µM 39% | [14]; at 11.0 µM 55% | [14]; at 33.0 µM 64% | [14]; at 100.0 µM 51%
active: [3]; [18] 78% | [3]; at 50.0 µM 71.5% | [6]; [18] 71% | [7]; at 100.0 µM 72% | [8]; at 50.0 µM 73.5%
